In PubChem BioAssay (NCI):
About 79,000 compounds went through this panel and 15% of them were active in at least one assay; those are over-represented in the sample as a whole. Calls of active or inactive are those of the source. Cut-off read from the data, not from the text of the source: active = growth inhibition above about 70%; inactive = the rest.

Assay: NCI Yeast Anticancer Drug Screen. Data for the mlh1 rad18 strain (AID 175)
Details: S. cerevisiae mlh1 rad18 strain growth inhibition; at 50.0 µM (retest, dose inferred, filed as 5.0); stronger effect = higher value
In short: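 A repair-deficient yeast strain is exposed to test compound, and growth is scored relative to vehicle-treated controls.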
In the case of `Cc1ccc2c(c1)CC1(C2)Cc2ccc(C)cc2C1=O` (stereo not given), the growth inhibition is reported as 65% (inactive).
With `NC1=CC(=O)c2ccccc2C1=O` the growth inhibition was 84% (active).
With `CCCCC(CC(=O)O)c1ccc(Cl)cc1` (stereo not given) the growth inhibition was 13% (inactive).
For `OCCOCCO[P+]1(OCCOCCO)n2c3ccc2C(c2ccccc2)=C2C=CC(=N2)C(c2ccccc2)=c2ccc(n21)=C(c1ccccc1)C1=NC(=C3c2ccccc2)C=C1`, the growth inhibition was 98% (active).
In the case of `Clc1ccc2[nH]c(-c3ccccc3)c(-c3ccccn3)c2c1`, the growth inhibition is reported as 97% (active).
With `COc1cc(NS(C)(=O)=O)ccc1Nc1c2ccccc2nc2ccccc12` the growth inhibition was 38% (inactive).
With `COC1/C=C/OC2(C)Oc3c(C)c(O)c4c(c3C2=O)C(=O)C=C(NC(=O)/C(C)=C\C=C\C(C)C(OC=O)C(C)C(O)C(C)C(OC(C)=O)C1C)C4=O` (stereo not given) the growth inhibition was 27% (inactive).
With `COc1ccc(CN(C)c2c(C)ccc3ccccc23)cc1` the growth inhibition was 78% (active).
For `CCOC(=O)c1c(-c2ccccc2)csc1NC(=O)CBr`, the growth inhibition was 98% (active).
In the case of `Nc1nc2nc(I)[nH]c2c(=O)[nH]1`, the growth inhibition is reported as -2% (inactive).
In the case of `CC(CN(CC(=O)O)CC(=O)O)N(CC(=O)O)CC(=O)O.[Cl][Pd][Cl]` (stereo not given), the growth inhibition is reported as 83% (active).
With `COC(=O)c1nc(=S)[nH]c(C(=O)OC)c1C(=O)c1ccc2ccccc2c1` the growth inhibition was 98% (active).
With `O=C(Nc1ccccc1)OCCc1ccc(Br)cc1` the growth inhibition was 0% (inactive).
With `O=C(CCN1CCCCC1)/C(=C\c1ccc(Cl)cc1)c1ccccc1` the growth inhibition was 99% (active).
For `FC(F)(F)c1nc(S)cc(=S)[nH]1`, the growth inhibition was 10% (inactive).
With `CCCCC(=O)N/N=C/c1ccc([N+](=O)[O-])s1` the growth inhibition was 97% (active).
With `CSC(=S)N/N=C(\C)c1nccnc1C` the growth inhibition was 98% (active).
In the case of `CC(=O)Oc1cc2c(cc1OC(C)=O)OCC(c1ccccc1)C2` (stereo not given), the growth inhibition is reported as 53% (inactive).
In the case of `O=Cc1ccc(O)c2ccccc12`, the growth inhibition is reported as 88% (active).
With `CC(=O)N(C1=C(Cl)C(=O)c2ccccc2C1=O)c1ccc(Cl)cc1` the growth inhibition was 99% (active).
In the case of `Cn1c2c(c3ccccc31)CCN1C[C@@H]3CCCC[C@H]3C[C@@H]21`, the growth inhibition is reported as 25% (inactive).
In the case of `CCOc1ncc(Cl)c(OCC)n1`, the growth inhibition is reported as -5% (inactive).
In the case of `C=C1C(=O)OC2C1CC1OC2C(C)CCC/C(C)=C\CCC1(C)O` (stereo not given), the growth inhibition is reported as 20% (inactive).
For `CCCCN(CCCC)CCC(O)(c1ccc(OC)c2ccccc12)C(O)(CCN(CCCC)CCCC)c1ccc(OC)c2ccccc12` (stereo not given), the growth inhibition was 99% (active).
In the case of `CS/C(N)=N/NC(=O)CCC(=O)Nc1cc(Cl)c(Cl)cc1Cl`, the growth inhibition is reported as 3% (inactive).
For `COc1ccc(OC)c(N=Nc2c(C)[nH]n(C(N)=S)c2=O)c1`, the growth inhibition was 25% (inactive).
With `O=C(CC(=O)c1ccccc1)CC1(O)CCCCC1` the growth inhibition was 29% (inactive).
For `Nc1ccc2ccccc2c1Cc1c(O)ccc2ccccc12`, the growth inhibition was 88% (active).
In the case of `CC[n+]1c(/C=C/c2cc(C(=O)OC)n3c2sc2ccccc23)sc2ccccc21`, the growth inhibition is reported as 99% (active).
For `O=CNc1ccc2c(c1)Cc1cc(NC=O)ccc1-2`, the growth inhibition was 79% (active).
For `O=C1CC(c2ccccc2)C(=O)N2C(=O)CC(c3ccccc3)C(=O)N12` (stereo not given), the growth inhibition was -7% (inactive).
For `CN1CCN(CCOC(=O)N2c3ccccc3Sc3ccccc32)CC1`, the growth inhibition was -3% (inactive).
For `COc1nc(Nc2ccc(/C=C/c3ccc(Nc4nc(OC)nc(N(CCO)CCO)n4)cc3S(=O)(=O)O)c(S(=O)(=O)O)c2)nc(N(CCO)CCO)n1`, the growth inhibition was 49% (inactive).
In the case of `NNC(=O)NN=C(c1ccccc1)c1ccccc1`, the growth inhibition is reported as 1% (inactive).
For `CCOC(=O)C(Br)C(Br)c1cccc([N+](=O)[O-])c1` (stereo not given), the growth inhibition was 99% (active).
In the case of `CCCCCCC(O)C(CO)CCCCC` (stereo not given), the growth inhibition is reported as 92% (active).
In the case of `Oc1c(Br)c(Br)c(O)c(Br)c1Br`, the growth inhibition is reported as 35% (inactive).
For `CC(=O)n1nc2c(c1CC(C)C)C(=O)C(Nc1ccccc1)=CC2=O`, the growth inhibition was 99% (active).
For `CC(C)(CCBr)[N+](=O)[O-]`, the growth inhibition was -127% (inactive).
For `Nc1ccccc1SCc1csc(-c2ccc(Cl)cc2)n1`, the growth inhibition was 98% (active).

Same assay, conditions: S. cerevisiae mlh1 rad18 strain growth inhibition; at 50.0 µM; stronger effect = higher value
For `Cc1ccc2c(c1)CC1(C2)Cc2ccc(C)cc2C1=O` (stereo not given), the growth inhibition was 44.1% (inactive).
For `NC1=CC(=O)c2ccccc2C1=O`, the growth inhibition was 95.5% (active).
In the case of `CCCCC(CC(=O)O)c1ccc(Cl)cc1` (stereo not given), the growth inhibition is reported as 66% (inactive).
For `OCCOCCO[P+]1(OCCOCCO)n2c3ccc2C(c2ccccc2)=C2C=CC(=N2)C(c2ccccc2)=c2ccc(n21)=C(c1ccccc1)C1=NC(=C3c2ccccc2)C=C1`, the growth inhibition was 85.8% (active).
With `Clc1ccc2[nH]c(-c3ccccc3)c(-c3ccccn3)c2c1` the growth inhibition was 95.4% (active).
With `COc1cc(NS(C)(=O)=O)ccc1Nc1c2ccccc2nc2ccccc12` the growth inhibition was 32.9% (inactive).
For `COC1/C=C/OC2(C)Oc3c(C)c(O)c4c(c3C2=O)C(=O)C=C(NC(=O)/C(C)=C\C=C\C(C)C(OC=O)C(C)C(O)C(C)C(OC(C)=O)C1C)C4=O` (stereo not given), the growth inhibition was 55.7% (inactive).
With `COc1ccc(CN(C)c2c(C)ccc3ccccc23)cc1` the growth inhibition was 13.2% (inactive).
In the case of `CCOC(=O)c1c(-c2ccccc2)csc1NC(=O)CBr`, the growth inhibition is reported as 99.2% (active).
In the case of `Nc1nc2nc(I)[nH]c2c(=O)[nH]1`, the growth inhibition is reported as 10.9% (inactive).
For `CC(CN(CC(=O)O)CC(=O)O)N(CC(=O)O)CC(=O)O.[Cl][Pd][Cl]` (stereo not given), the growth inhibition was 90.7% (active).
For `COC(=O)c1nc(=S)[nH]c(C(=O)OC)c1C(=O)c1ccc2ccccc2c1`, the growth inhibition was 94.5% (active).
With `O=C(Nc1ccccc1)OCCc1ccc(Br)cc1` the growth inhibition was -3.25% (inactive).
In the case of `O=C(CCN1CCCCC1)/C(=C\c1ccc(Cl)cc1)c1ccccc1`, the growth inhibition is reported as 99.2% (active).
In the case of `FC(F)(F)c1nc(S)cc(=S)[nH]1`, the growth inhibition is reported as -30% (inactive).
In the case of `CCCCC(=O)N/N=C/c1ccc([N+](=O)[O-])s1`, the growth inhibition is reported as 97% (active).
For `CSC(=S)N/N=C(\C)c1nccnc1C`, the growth inhibition was 98.9% (active).
With `CC(=O)Oc1cc2c(cc1OC(C)=O)OCC(c1ccccc1)C2` (stereo not given) the growth inhibition was 63.4% (inactive).
In the case of `O=Cc1ccc(O)c2ccccc12`, the growth inhibition is reported as 64.5% (inactive).
With `CC(=O)N(C1=C(Cl)C(=O)c2ccccc2C1=O)c1ccc(Cl)cc1` the growth inhibition was 96.7% (active).
With `Cn1c2c(c3ccccc31)CCN1C[C@@H]3CCCC[C@H]3C[C@@H]21` the growth inhibition was 30.1% (inactive).
With `CCOc1ncc(Cl)c(OCC)n1` the growth inhibition was -18.1% (inactive).
In the case of `C=C1C(=O)OC2C1CC1OC2C(C)CCC/C(C)=C\CCC1(C)O` (stereo not given), the growth inhibition is reported as 92.6% (active).
In the case of `CCCCN(CCCC)CCC(O)(c1ccc(OC)c2ccccc12)C(O)(CCN(CCCC)CCCC)c1ccc(OC)c2ccccc12` (stereo not given), the growth inhibition is reported as 97.5% (active).
With `CS/C(N)=N/NC(=O)CCC(=O)Nc1cc(Cl)c(Cl)cc1Cl` the growth inhibition was 19.5% (inactive).
In the case of `COc1ccc(OC)c(N=Nc2c(C)[nH]n(C(N)=S)c2=O)c1`, the growth inhibition is reported as 66.7% (inactive).
With `O=C(CC(=O)c1ccccc1)CC1(O)CCCCC1` the growth inhibition was 89.1% (active).
For `Nc1ccc2ccccc2c1Cc1c(O)ccc2ccccc12`, the growth inhibition was 95.7% (active).
For `CC[n+]1c(/C=C/c2cc(C(=O)OC)n3c2sc2ccccc23)sc2ccccc21`, the growth inhibition was 98.8% (active).
In the case of `O=CNc1ccc2c(c1)Cc1cc(NC=O)ccc1-2`, the growth inhibition is reported as 74.2% (active).
For `O=C1CC(c2ccccc2)C(=O)N2C(=O)CC(c3ccccc3)C(=O)N12` (stereo not given), the growth inhibition was 45.8% (inactive).
With `CN1CCN(CCOC(=O)N2c3ccccc3Sc3ccccc32)CC1` the growth inhibition was 4.4% (inactive).
With `COc1nc(Nc2ccc(/C=C/c3ccc(Nc4nc(OC)nc(N(CCO)CCO)n4)cc3S(=O)(=O)O)c(S(=O)(=O)O)c2)nc(N(CCO)CCO)n1` the growth inhibition was 80.4% (active).
In the case of `NNC(=O)NN=C(c1ccccc1)c1ccccc1`, the growth inhibition is reported as 33.1% (inactive).
For `CCOC(=O)C(Br)C(Br)c1cccc([N+](=O)[O-])c1` (stereo not given), the growth inhibition was 99.6% (active).
For `CCCCCCC(O)C(CO)CCCCC` (stereo not given), the growth inhibition was 98.5% (active).
With `Oc1c(Br)c(Br)c(O)c(Br)c1Br` the growth inhibition was 98% (active).
In the case of `CC(=O)n1nc2c(c1CC(C)C)C(=O)C(Nc1ccccc1)=CC2=O`, the growth inhibition is reported as 78.3% (active).
With `CC(C)(CCBr)[N+](=O)[O-]` the growth inhibition was 0.35% (inactive).
For `Nc1ccccc1SCc1csc(-c2ccc(Cl)cc2)n1`, the growth inhibition was 97.6% (active).
